Bioassay records (PubChem)
Only a selection was taken, and hits are over-represented in it overall.
aSyn tox rescue – alpha-synuclein toxicity suppression in yeast; S. cerevisiae alpha-synuclein toxicity rescue, BacTiter-Glo growth, 24 h; Potency, µM (top dose mostly 46.1 µM), usual class: activators; actives 0.02% (n = 94,000); AID 1347070; active means well fitted activation curve with a large enough effect; further: 0% is about no effect
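Growth restoration measured by BacTiter-Glo luminescence after 24 hr at 30 deg C; alpha-synuclein yeast, raffinose-pregrown to mid-log, were added at OD600=0.02 in galactose medium onto pinned compounds.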
Numbers without * were called inactive; i = inactive. Potency means the concentration at half of the fitted maximal effect.

SMILES	aSyn tox rescue
Nc1c(C(=O)Nc2ccc(OC(F)(F)F)cc2)sc2nc3c(cc12)N1CCC3CC1	i
COc1ccc(NC(=O)CN2C(=O)CN=C(c3ccccc3)c3ccccc32)c(OC)c1	i
Cc1cccc(CN2C(=O)CN=C(c3ccccc3)c3cc(Cl)ccc32)c1	i
CCc1cccc(NC(=O)CN2C(=O)CN=C(c3ccccc3F)c3cc(Cl)ccc32)c1	20µM*
O=C1CN=C(c2ccccc2)c2cc(Cl)ccc2N1Cc1ccc(Cl)cc1	i
